TrxR1 substrate = qHTS Assay for Substrates of Mammalian Selenoprotein Thioredoxin Reductase 1 (TrxR1): qHTS. Thioredoxin reductase 1, cytoplasmic (Rattus norvegicus), O89049. purified TrxR1 substrate turnover, NADPH consumption readout. Potency, µM (doses to about 114 µM), without a hit: at the top dose activity change, negative = substrate turnover. 390,000 tested, 0.01% active. AID 588456, 2011; also: potency is read from the fitted curve at half-maximal effect; nearly all actives have a fitted effect of over 50% in size
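Rat TrxR1, dispensed at 90 nM, was prereduced with 400 uM NADPH (final) for 5 min at ~22 deg C, then incubated with compound 15 min before 400 uM selenite. A first-read NADPH fluorescence drop versus no-compound background flagged substrates.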
TrxR1 inh = qHTS Assay for Inhibitors of Mammalian Selenoprotein Thioredoxin Reductase 1 (TrxR1): qHTS. recombinant rTrxR1, NADPH fluorescence consumption, selenite substrate. 390,000 tested, 1% active. Potency, µM (top dose mostly 114 µM), for the others: at the top dose activity change, negative = inhibition, usual class: inhibitors. Thioredoxin reductase 1, cytoplasmic (Rattus norvegicus), O89049; also: potency is read from the fitted curve at half-maximal effect; nearly all actives have a fitted effect of over 65% in size
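Rat TrxR1 (90 nM in the dispensed reagent) was pre-reduced with 400 uM NADPH for 5 min at room temperature, then incubated with compound for 15 min. After 400 uM selenite was added, NADPH fluorescence (Ex 340/Em 450 nm) was followed for 8 min.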
GALK inh = qHTS Assay for Inhibitors of Human Galactokinase (GALK); Purified GALK, Kinase-Glo residual ATP luminescence; Potency, µM (doses to about 57.5 µM), inactives show at the top dose activity change, negative = inhibition, hits mostly inhibitors; 270,000 tested, 0.007% active; AID 1868, 2009; also: potency is read from the fitted curve at half-maximal effect
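Luminescence from leftover ATP (Ultra-Glo luciferase/luciferin) served as read-out after a 1 h room-temperature reaction of 5 nM GALK with 35 uM ATP and 100 uM galactose.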
RORg inh = qHTS for inhibitors of ROR gamma transcriptional activity | Potency, µM (doses to about 53.6 µM), for the others: at the top dose activity change, negative = inhibition, actives largely listed as inhibitors | Drosophila S2 Gal4-RORgamma UAS-luciferase reporter, 20 h | 310,000 tested, 5.4% active; also: potency is read from the fitted curve at half-maximal effect; nearly all actives have a fitted effect of over 60% in size
Target sequence (P51450 whole entry, looked up, the tested form may be a part): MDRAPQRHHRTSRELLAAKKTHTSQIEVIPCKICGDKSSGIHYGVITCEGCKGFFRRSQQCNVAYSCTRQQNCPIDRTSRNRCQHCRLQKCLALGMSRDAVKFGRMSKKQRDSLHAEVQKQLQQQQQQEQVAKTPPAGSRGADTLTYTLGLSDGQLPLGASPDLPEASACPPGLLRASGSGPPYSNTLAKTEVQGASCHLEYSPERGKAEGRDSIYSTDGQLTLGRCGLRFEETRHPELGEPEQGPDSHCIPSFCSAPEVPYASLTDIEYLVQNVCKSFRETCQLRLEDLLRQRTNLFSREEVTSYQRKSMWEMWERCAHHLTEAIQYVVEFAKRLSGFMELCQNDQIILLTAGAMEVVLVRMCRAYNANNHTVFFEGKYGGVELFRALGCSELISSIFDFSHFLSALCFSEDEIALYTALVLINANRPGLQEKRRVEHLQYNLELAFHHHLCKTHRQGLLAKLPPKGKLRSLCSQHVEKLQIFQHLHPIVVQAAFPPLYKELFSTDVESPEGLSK
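Drosophila Schneider cells stably carrying a metallothionein-driven Gal4 DBD–ROR gamma fusion and a UAS-Photinus luciferase reporter were exposed to compound for 1 hr, then induced with copper sulfate (700 uM final) for 20 hr at ambient temperature before luminescence reading.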
VP16 counter = VP16 counterscreen qHTS for inhibitors of ROR gamma transcriptional activity; Drosophila S2 Gal4-VP16 UAS-luciferase, luminescence, 20 h; Potency, µM (doses to about 53.6 µM), without a hit: top-dose activity, negative = inhibition, most hits filed as inhibitors; 310,000 tested, 3.5% active; AID 2546, 2010;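 also: Gal4-VP16 expression switched on by copper sulfate through the metallothionein promoter; potency is read from the fitted curve at half-maximal effect; nearly all actives have a fitted effect of over 50% in size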
FBPA coupling cs = qHTS Assay for Inhibitors of Fructose-1,6-bisphosphate Aldolase from Giardia Lamblia: Coupling assay counterscreen. coupling enzyme system counterscreen, AmpLite Red fluorescence. activity change, negative = inhibition, % at 58.2 µM, hits read low. 290,000 tested, 0.67% active. AID 2472, 2010; in the data active = activity change below about -30%
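Coupling enzymes only (glyceraldehyde-3-phosphate) + compound, at 57.5 uM final, 10 min RT; add substrate/coupling/AmpLite Red mix, 20 min RT; fluorescence ex 525/em 598 nm. Actives flag coupling-system interference.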
Active calls of the source: *; ? = inconclusive; / = no result shown; [ ] = dose if it differs, or a comment. A selection: hits, their analogues and other compounds. The true share with any hit is near 5.9%. Unless noted, calls follow the shape of the dose curve; as a rule, active = well fitted curve in the direction sought with a large enough effect; inconclusive = small, poorly fitted or top-dose-only effect, or another doubt; inactive = no such curve, though single readings can be large; an effect the other way counts as inactive or inconclusive. % is scaled to controls: 0 for no effect and ±100 for the full control effect.

SMILES	TrxR1 substrate	TrxR1 inh	GALK inh	RORg inh	VP16 counter	FBPA coupling cs
CC(=O)c1c(C)oc2c1cc(O)c1ccccc12	-3%	12%	/	?	4%	-20
Nc1nc(-c2ccccn2)nc(N)c1Cc1ccc(Cl)cc1Cl	0%	12%	6%	4µM*	8.9µM*	-2
O=C(N/N=C/c1cccc2ccccc12)c1cc(C2CC2)[nH]n1	2%	19%	6%	?	2%	-5
Nc1nonc1-n1nnc(C(=O)N/N=C/c2cccs2)c1CSc1ccccc1	-1%	10%	8%	?	5µM*	-1
COc1ccc(C)cc1NS(=O)(=O)c1ccc(-c2cnc(C3CC3)o2)cc1	-4%	12%	-2%	34%	18µM*	/
CCOc1ccc(N2C(=O)CC(Sc3ccccc3C(=O)O)C2=O)c([N+](=O)[O-])c1 (stereo not drawn)	5%	28µM*	-1%	?	?	6
Cc1cc(NC(=O)COC(=O)Cn2c(C)csc2=O)ccc1Br	-13%	-4%	-2%	8%	-17%	/
C#CCn1c(O)c(N=NC(=O)CNC(=O)/C=C/c2ccccc2)c2ccccc21	-7%[57.1 µM]	18%[57.1 µM]	-2%	15%	-4%	11
CN1CCN(C(=S)NC(=O)c2ccc(-c3ccccc3)cc2)CC1	0%	-5%	0%	0.089µM*	0.56µM*	1
CC(C)C(C)(C#N)NC(=O)CSc1nnc(-c2ccncc2)n1Cc1ccccc1 (stereo not drawn)	18%	30%	2%	8%	-6%	1
CC(C)Cn1c(SCc2cccc(F)c2)nc2ccsc2c1=O	-11%	-11%	/	/	/	/
COc1ccccc1CNC(=O)CSc1nc2c(oc3ccccc32)c(=O)n1CC1CCCO1 (stereo not drawn)	8%	19%	/	/	/	/
COc1ccc(OCCSc2nc3nc(C)cc(C)n3n2)cc1	3%	28%	8%	?	-7%	-3
OCCNCc1ccc(OCc2ccc(Cl)cc2Cl)cc1	12%[57.1 µM]	22%[57.1 µM]	-1%	13µM*	-2%[10 µM]	4
CCCCCCC(=O)N(O)C1CC(=O)N(c2ccc(Cl)cc2)C1=O (stereo not drawn)	9%[57.1 µM]	11µM*	5%	?	?	5
S=C(NCC1CCCO1)Nc1cccc2ccccc12 (stereo not drawn)	20%[57.1 µM]	13%[11.4 µM]	1%	7.1µM*	?	3
O=C(COC(=O)Cc1c[nH]c2ccccc12)NC1CCS(=O)(=O)C1 (stereo not drawn)	-15%	-17%	/	/	/	/
C=CCn1c(-c2ccoc2)n[nH]c1=S	11%	-24%	-2%	11µM*	18µM*	-2
S=C(NCc1ccco1)N/N=C/c1ccccc1Cl	-7%	-15%	0%	11µM*	?	-3
COc1ccccc1N1CCN(C(C)C(=O)N2CC(C)OC(C)C2)CC1 (stereo not drawn)	2%[57.1 µM]	20%[57.1 µM]	-4%	1%	2%	-1
Oc1ccc(-c2nc(=S)[nH][nH]2)cc1	12%[57.1 µM]	0%	1%	?	-12%	-1
O=C(CN1CCCCC1)NNc1nc(-c2ccccc2)c2cc(Br)ccc2n1	-13%	-9%	8%	0.5µM*	1.6µM*	2
CCOc1cc(NC(=S)NC)c(OCC)cc1NC(=O)c1ccc(OC)cc1	5%[57.1 µM]	17%[57.1 µM]	0%	10µM*	?	-7
CN(Cc1cccs1)c1ncnc2sccc12	0%	-6%	0%	-14%	1.3µM*	-3
NS(=O)(=O)c1ccc(NC(=S)NC(=O)c2ccc3c(c2)OCO3)cc1	11%	-11%[57.1 µM]	16%	?	?	4
SMILES	TrxR1 substrate	TrxR1 inh	GALK inh	RORg inh	VP16 counter	FBPA coupling cs
Cc1nc(C)c(C(=O)NCc2ccc(Cl)cc2)o1	13%[57.1 µM]	-2%[57.1 µM]	0%	38%	?	1
O=C(Nc1ccc(Oc2ccccc2)cc1)C1CC1	2%[57.1 µM]	4%[57.1 µM]	-2%	21%	-5%	0
CCCOC(=O)c1ccc(NC(=O)c2ccccc2[N+](=O)[O-])cc1	-9%	5%	4%	-13%	0%	-1
Cc1cc(C(=O)Nc2ccc3c(c2)OCCO3)c(C)o1	-12%	5%[57.1 µM]	-4%	-38%	-15%	0
CCC1=NN2C(=N)/C(=C\c3cccn3-c3cccc(Cl)c3)C(=O)N=C2S1	-3%[57.1 µM]	3%[57.1 µM]	-2%	11µM*	7%	-2
CC(C)c1nnc(NC(=O)c2ccc3ccccc3c2)s1	5%	4%	4%	?	?	/
C[C@@H](OC(=O)c1[nH]cnc1C(=O)N1CCc2ccccc2C1)c1ccccc1	6%[57.1 µM]	14%	/	/	/	/
CC(C)N(C(=O)C[n+]1ccc(/C=N/O)cc1)C(C)C	-4%	6%	/	-20%	?	4
COc1ccc(NC(=S)NCc2ccc(F)cc2)c(OC)c1	5%	8%	-4%	13µM*	?	-5
COc1ccc(C)cc1NC(=O)C1CCN(S(=O)(=O)c2c(C)noc2/C=C/c2ccco2)CC1	-1%	9%	/	/	/	/
Cc1c(Cl)cccc1NC(=S)NCc1ccc(F)cc1	2%	11%	0%	2.2µM*	5µM*	-1
CCC1(C)Cc2nc3[nH]c(=S)n(-c4ccccc4)c(=O)c3cc2CO1 (stereo not drawn)	6%[57.1 µM]	-19%[57.1 µM]	1%	2.8µM*	?	0
O=C(CS(=O)(=O)c1ccccc1)c1cc2ccccc2oc1=O	-8%	16µM*	-14%	-32%	-1%	-4
Cc1cc(C)n(CCC(=O)N/N=C/c2ccc(Br)c([N+](=O)[O-])c2)n1	5%	8%	-1%	43%	6%	1
Cc1nc(NC(=O)COC(=O)C(C)NC(=O)c2ccccc2)c(Cl)cc1Cl (stereo not drawn)	0%	18%	/	/	/	/
CC(C)(C)N1C(=O)[C@@H]2[C@H]3C(=CC[C@H]2C1=O)C(=O)[C@H]1O[C@H]1[C@H]3O	/	/	/	1.4µM*	?	0
O=C(CSc1nc2ccccc2nc1Cc1ccc(Cl)cc1)N1CCN(c2ccccc2)CC1	2%[57.1 µM]	30%[57.1 µM]	/	/	/	/
